Sampled rows, rich in hits. Any-hit rate of the full collection: about 17%.
HepG2 tox: qHTS for Inhibitors of TGF-b: Cytotox Counterscreen | HepG2 CAGA-GFP viability, ATP luminescence, 18 h | Potency, µM (titrated, usually from 46.1 µM), for inactives: top-dose activity change, negative = cytotoxicity, usual class: cytotoxic | 0.76% of 410,000 active
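CellTiter-Glo luminescence gave cytotoxicity after 18 hours at 37 degrees C. The cells were HepG2 CAGA-GFP in 1% FBS DMEM, stimulated with 500 pg/mL TGF-beta after compound addition. %Activity was normalised to no-cell wells (complete cell-killing) and DMSO (no toxicity), and curves were fitted and classified.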
DT40 TDP1 CPT: qHTS for Inhibitors of human tyrosyl-DNA phosphodiesterase 1 (TDP1): qHTS in cells in presence of CPT | Potency, µM (top dose mostly 46.2 µM), without a hit: at the highest dose activity change, negative = growth inhibition, hits mostly inhibitors | chicken DT40 Tdp1-/-;hTDP1 cells + 20 nM CPT, ATP luminescence, 48 h | 12% of 420,000 active; also: % is scaled to controls: 0 for no effect and ±100 for the full control effect; nearly all actives have a fitted effect of over 55% in size
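Chicken DT40 Tdp1-/- cells complemented with human TDP1, 400 cells/well, exposed to compounds plus 20 nM camptothecin for at least 48 h at 37 C; viability read as ATP content by CellTiter-Glo luminescence.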
ATXN2 expr inh: Primary qHTS for Inhibitors of ATXN expression; HEK-293 ATXN2-luciferase reporter, luminescence, 24 h; 0.72% of 360,000 active; AID 1745845, 2022; Potency, µM (doses to about 57 µM), without a hit: top-dose activity change, negative = inhibition, actives largely listed as inhibitors; also: % is scaled to controls: 0 for no effect and ±100 for the full control effect; nearly all actives have a fitted effect of over 55% in size
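qHTS (up to 57 uM final) was run with 24 h compound exposure of reporter cells at 37 °C. Each well was multiplexed: SteadyGlo luminescence measured ATXN2-luciferase expression after a fluorogenic Gly-Phe-AFC viability readout (25 uM final).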
TGFb SMAD3 inh: qHTS for Inhibitors of TGF-b; HepG2 CAGA-GFP TGF-b/SMAD3 reporter, GFP fluorescence, 18 h; TGF-beta stimulated, 500 pg/mL final; Potency, µM (titrated, usually from 46.1 µM), inactives show at the highest dose activity, negative = inhibition, usual class: inhibitors; 1.2% of 410,000 active; AID 588855, 2011; also: % is scaled to controls: 0 for no effect and ±100 for the full control effect; nearly all actives have a fitted effect of over 65% in size
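Using HEPG2 CAGA-GFP reporter cells at 1000 cells/well, we pinned test compounds, stimulated with recombinant TGF-beta (500 pg/mL final) and measured total well GFP after 18 h.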
ATXN viability: Viability Counterscreen for Primary qHTS for Inhibitors of ATXN expression; S2 cells (HEK-293 line with an ATXN2-luciferase reporter) viability, CellTiter-Fluor protease fluorescence, 24 h; Potency, µM (top dose mostly 56.7 µM), usual class: cytotoxic; 0.49% of 400,000 active; also: nearly all actives have a fitted effect of over 40% in size
TDP1 cell noCPT: qHTS for Inhibitors of human tyrosyl-DNA phosphodiesterase 1 (TDP1): qHTS in cells in absence of CPT | DT40 Tdp1-/- hTDP1 cells, no CPT, ATP luminescence, 48 h | 15% of 420,000 active | Potency, µM (titrated, usually from 46.2 µM), without a hit: top-dose activity change, negative = growth inhibition, actives largely listed as inhibitors | AID 686978, 2013; also: % is scaled to controls: 0 for no effect and ±100 for the full control effect; nearly all actives have a fitted effect of over 55% in size
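Seeded 400 DT40-hTDP1 cells/well (vehicle DMSO, no 20 nM CPT); pinned compounds; ≥48 hr at 37 °C; CellTiter-Glo luminescence as viability measure.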
Numbers without * were called inactive. Calls follow the shape of the dose curve; as a rule, active = well fitted curve in the direction sought with a large enough effect; inconclusive = small, poorly fitted or top-dose-only effect, or another doubt; inactive = no such curve, though single readings can be large; an effect the other way counts as inactive or inconclusive. Potency is read from the fitted curve at half-maximal effect.

Results for O=C(COc1ccc(Cl)cc1)Nc1ccc2[nH]ncc2c1 ?
HepG2 tox: -10%; DT40 TDP1 CPT: inconclusive; ATXN2 expr inh: 0%; TGFb SMAD3 inh: 35%; ATXN viability: inactive; TDP1 cell noCPT: 21µM*

Results for CCc1ccc(CN2CCC(Oc3ccc(C(=O)N4CCCC4)cc3)CC2)cc1 ?
HepG2 tox: -20%; DT40 TDP1 CPT: 18µM*; ATXN2 expr inh: -18%; TGFb SMAD3 inh: -30%; ATXN viability: inactive; TDP1 cell noCPT: inconclusive

Results for O=C(c1cc(-c2ccc3c(c2)OCO3)on1)N1CCN(c2ccccc2)CC1 ?
HepG2 tox: -29%; DT40 TDP1 CPT: 1%; ATXN2 expr inh: 99%; TGFb SMAD3 inh: -1%; ATXN viability: inactive; TDP1 cell noCPT: -12%

Results for CCOC(=O)/C=c1/s/c(=C/c2ccc3cc(OC)ccc3c2)c(=O)n1CC(=O)NCc1ccc2c(c1)OCO2 ?
HepG2 tox: -7%; DT40 TDP1 CPT: 5.8µM*; ATXN2 expr inh: inconclusive; TGFb SMAD3 inh: 17%; ATXN viability: inconclusive; TDP1 cell noCPT: 9.2µM*

How did CC(C)C[C@H](NC(=O)c1[nH]cnc1C(=O)N[C@H](C)c1ccccc1)C(=O)OCc1ccccc1 do in these assays?
HepG2 tox: -26%; DT40 TDP1 CPT: inconclusive; ATXN2 expr inh: -31%; TGFb SMAD3 inh: -26%; ATXN viability: inactive; TDP1 cell noCPT: 16µM*

How did Cc1ccc(N(C(=O)c2ccccn2)C2(C(=O)NC3CCCC3)CCCCC2)cc1 do in these assays?
HepG2 tox: 5%; DT40 TDP1 CPT: 0.52µM*; ATXN2 expr inh: -13%; TGFb SMAD3 inh: -13%; ATXN viability: inactive; TDP1 cell noCPT: 1.6µM*

Results for CC1(Oc2ccc3ccccc3c2)CCN(Cc2ccc(OC(F)(F)F)cc2)C1 (centres undefined) ?
HepG2 tox: -6%; DT40 TDP1 CPT: -25%; ATXN2 expr inh: 2%; TGFb SMAD3 inh: 0%; ATXN viability: inactive; TDP1 cell noCPT: -24%

What do the screens show for `CCCn1c(=O)[nH]c(=O)c2c1nc(-c1ccc(OC(F)(F)C(F)C(F)(F)F)cc1)n2CCOC` (centres undefined)?
HepG2 tox: -30%; DT40 TDP1 CPT: inconclusive; ATXN2 expr inh: 0%; TGFb SMAD3 inh: -25%; ATXN viability: inactive; TDP1 cell noCPT: 16µM*

Results for CSc1nc(NCCOC(C)=O)c(C#N)c(-c2ccc(C(C)(C)C)cc2)n1 ?
HepG2 tox: -3%; DT40 TDP1 CPT: inconclusive; ATXN2 expr inh: 10%; TGFb SMAD3 inh: 0%; ATXN viability: inactive; TDP1 cell noCPT: 16µM*

What do the screens show for `COc1ccc(NC(=O)c2ccc3c(=O)n(Cc4ccco4)c(=S)[nH]c3c2)c(OC)c1`?
HepG2 tox: -21%; DT40 TDP1 CPT: inconclusive; ATXN2 expr inh: inconclusive; TGFb SMAD3 inh: 0%; ATXN viability: inactive; TDP1 cell noCPT: 13µM*

Results for CC1CCN(S(=O)(=O)c2ccc3c(c2)N(CC(=O)N(C)Cc2ccccc2)C(=O)CO3)CC1 ?
HepG2 tox: 3%; DT40 TDP1 CPT: inconclusive; TGFb SMAD3 inh: 0%; TDP1 cell noCPT: 21µM*

What do the screens show for `CC(C)CNC(=O)c1ccccc1C(=O)NC1(C(=O)NCC(C)C)CCCC1`?
HepG2 tox: 7%; DT40 TDP1 CPT: 14%; ATXN2 expr inh: -3%; TGFb SMAD3 inh: 0%; ATXN viability: inactive; TDP1 cell noCPT: -20%

How did COc1ccc(C(=O)N2CCN(c3ccccn3)CC2)cc1 do in these assays?
HepG2 tox: -5%; DT40 TDP1 CPT: -3%; TGFb SMAD3 inh: -2%; TDP1 cell noCPT: -8%

How did COc1ccc2sc(N(CCN(C)C)C(=O)c3ccc4ccccc4c3)nc2c1 do in these assays?
HepG2 tox: -17%; DT40 TDP1 CPT: -25%; TGFb SMAD3 inh: 1%; ATXN viability: inactive; TDP1 cell noCPT: inconclusive

How did CCCCOc1cccc(C(=O)N2CCN(CCc3ccncc3)CC2)c1 do in these assays?
HepG2 tox: -15%; DT40 TDP1 CPT: inconclusive; ATXN2 expr inh: -3%; TGFb SMAD3 inh: 13%; ATXN viability: inactive; TDP1 cell noCPT: inconclusive

What do the screens show for `CCOC(=O)c1sc(N2C(=O)C(O)=C(C(=O)c3ccc(C)o3)C2c2ccc(OC)c(OC)c2)nc1C` (centres undefined)?
HepG2 tox: 5%; DT40 TDP1 CPT: 23µM*; ATXN2 expr inh: -17%; TGFb SMAD3 inh: -4%; ATXN viability: inactive; TDP1 cell noCPT: inconclusive

What do the screens show for `CCOC(=O)c1ccc(NC(=O)CN2CCN(C(=O)c3ccco3)CC2)cc1`?
HepG2 tox: 0%; DT40 TDP1 CPT: -7%; ATXN2 expr inh: -10%; TGFb SMAD3 inh: 3%; ATXN viability: inactive; TDP1 cell noCPT: -3%

Results for Cc1ccc(CNC(=O)C2CCN(S(=O)(=O)c3ccc(F)cc3)CC2)cc1 ?
HepG2 tox: -70%; DT40 TDP1 CPT: -20%; ATXN2 expr inh: 9%; TGFb SMAD3 inh: inconclusive; ATXN viability: inactive; TDP1 cell noCPT: -23%

What do the screens show for `C=CCN(C(=O)CSc1nc2c(sc3ccccc32)c(=O)n1CCN(CC)CC)c1ccccc1`?
HepG2 tox: -21%; DT40 TDP1 CPT: 18µM*; ATXN2 expr inh: inconclusive; TGFb SMAD3 inh: 18µM*; ATXN viability: inconclusive; TDP1 cell noCPT: 16µM*

How did COc1ccc(-c2oc(=O)c3cc(OC)c(OC)cc3c2/C=C/c2cccc([N+](=O)[O-])c2)cc1 do in these assays?
HepG2 tox: -23%; DT40 TDP1 CPT: 8.2µM*; ATXN2 expr inh: -2%; TGFb SMAD3 inh: -11%; ATXN viability: inactive; TDP1 cell noCPT: 9.2µM*

How did Cn1nc(-c2ccccc2)c(C(O)c2ccc(Cl)cc2)c1Cl (centres undefined) do in these assays?
HepG2 tox: 5%; DT40 TDP1 CPT: inconclusive; ATXN2 expr inh: -16%; TGFb SMAD3 inh: 0%; ATXN viability: inactive; TDP1 cell noCPT: inconclusive

Results for O=Cc1cn(-c2ccccc2)nc1-c1cccc([N+](=O)[O-])c1 ?
HepG2 tox: -8%; DT40 TDP1 CPT: inconclusive; TGFb SMAD3 inh: 5%; ATXN viability: inactive; TDP1 cell noCPT: inconclusive

What do the screens show for `O=C(CCn1c(=O)[nH]c2ccccc2c1=O)NCCSCc1ccccc1`?
HepG2 tox: -1%; DT40 TDP1 CPT: -4%; ATXN2 expr inh: -1%; TGFb SMAD3 inh: 0%; ATXN viability: inactive; TDP1 cell noCPT: -3%

Compound activity as filed in PubChem BioAssay.
